Data on 36 compounds can be found in PubChem BioAssay.

One may read the inhibition as the change of the read-out against control, counted positive when it falls.

Several values for one entry are separate records, joined by “and”; a condition that tells them apart may be missing. Identical values can stand only once. A structure can be active in one record and inactive in another. Activity calls are given as the source filed them. How the calls were made is not given here.

System in the first assay: not listed separately
Briefly: signal quenchers or enhancers, Cy5 substrate/SSB – biochemical, NIH Clinical Collection, E. coli SSB, artefact control for HCV NS3 helicase inhibitor project (AID 743268). Particulars: Cy5-oligo bound E. coli SSB, fluorescence interference.
As to `OCCN1CCN(CCCN2c3ccccc3Sc3ccc(C(F)(F)F)cc32)CC1`, the fluorescence ratio was 0.8 (active).
Regarding `NS(=O)(=O)c1cc2c(cc1Cl)NC=NS2(=O)=O`, the fluorescence ratio was 0.95 (inactive).
In the case of `Cc1ccc(-c2cc(C(F)(F)F)nn2-c2ccc(S(N)(=O)=O)cc2)cc1`, the fluorescence ratio is 1.06 (inactive).
Same read-out and setting: the result for `Cc1ccccc1C(OCCN(C)C)c1ccccc1` (configuration not stated) reads 0.78 (active) and 1.01 (inactive); that for `CCc1nc(N)nc(N)c1-c1ccc(Cl)cc1`, 0.95 (inactive); that for `COc1cc2nc(N(C)CCCNC(=O)C3CCCO3)nc(N)c2cc1OC` (configuration not stated), 1.04 (inactive).
For `CN(C)CCOC(c1ccc(Cl)cc1)c1ccccn1` (configuration not stated), the fluorescence ratio was 1.05 (inactive).
The same measure, in the same setting: the result for `N[C@@H](C(=O)N[C@@H]1C(=O)N2C(C(=O)O)=C(Cl)CS[C@H]12)c1ccccc1` reads 0.95 (inactive).
On the same count and under the same terms, the result for `Nc1ncn([C@@H]2O[C@H](CO)[C@@H](O)[C@H]2O)c(=O)n1` reads 1.02 (inactive); that for `NCc1ccc(S(N)(=O)=O)cc1`, 1.01 (inactive).
Same read-out and setting: the result for `Cc1ncc([N+](=O)[O-])n1CC(C)O` (configuration not stated) reads 1.05 (inactive); that for `Cc1ccc(C)c(OCCCC(C)(C)C(=O)O)c1`, 1.06 (inactive).
For `CN1CCCC(n2nc(Cc3ccc(Cl)cc3)c3ccccc3c2=O)CC1` (configuration not stated), the fluorescence ratio was 1.03 (inactive).
`NS(=O)(=O)c1cc2c(cc1C(F)(F)F)NC(Cc1ccccc1)NS2(=O)=O` (configuration not stated): the fluorescence ratio was 1.02 (inactive).
On to `COC1=CC(=O)C[C@@H](C)[C@]12Oc1c(Cl)c(OC)cc(OC)c1C2=O`, for which the fluorescence ratio is 1 (inactive).
With `Cc1cn([C@H]2C[C@H](N=[N+]=[N-])[C@@H](CO)O2)c(=O)[nH]c1=O`, the fluorescence ratio was 1.05 (inactive).
For `CN(CCOc1ccc(CC2SC(=O)NC2=O)cc1)c1ccccn1` (configuration not stated), the fluorescence ratio is 1.05 (inactive) and 0.99 (inactive).
Take `COc1ccc(OC)c(C(O)CNC(=O)CN)c1` (configuration not stated): the fluorescence ratio is 1 (inactive).
Turning to `OC(CCN1CCCC1)(c1ccccc1)C1CCCCC1` (configuration not stated), the fluorescence ratio is 1.04 (inactive).
Same read-out and setting: the result for `NC(=O)N1c2ccccc2CC(=O)c2ccccc21` reads 0.99 (inactive).
Still for that read-out and setting: the result for `CCCNCC(O)COc1ccccc1C(=O)CCc1ccccc1` (configuration not stated) reads 1.02 (inactive); that for `C/C=C/C(=O)N(CC)c1ccccc1C`, 1.05 (inactive).
Still for that read-out and setting: the result for `CCCCCCNC(=O)n1cc(F)c(=O)[nH]c1=O` reads 1.03 (inactive); that for `NC(=O)c1cnccn1`, 0.1 (active).
As to `CN(C)CCc1c[nH]c2ccc(C[C@H]3COC(=O)N3)cc12`, the fluorescence ratio was 1.02 (inactive).
Same read-out and setting: the result for `COc1ccccc1OCC(O)COC(N)=O` (configuration not stated) reads 1 (inactive); that for `COC(=O)Nc1nc2ccc(C(=O)c3ccccc3)cc2[nH]1`, 1.04 (inactive).
With `Cn1cnc([N+](=O)[O-])c1Sc1ncnc2nc[nH]c12`, the fluorescence ratio was 1.03 (inactive).
As for `c1ccc2[nH]c(-c3cscn3)nc2c1`, the fluorescence ratio was 1.06 (inactive).
On to `Cc1onc(-c2c(Cl)cccc2Cl)c1C(=O)N[C@@H]1C(=O)N2[C@@H]1SC(C)(C)[C@@H]2C(=O)O`, for which the fluorescence ratio is 0.97 (inactive).
Consider `Clc1ccc2c(c1)C(N1CCNCC1)=Nc1ccccc1O2`, for which the fluorescence ratio is 0.92 (inactive).
Take `CO[C@@]1(NC(=O)Cc2cccs2)C(=O)N2C(C(=O)O)=C(COC(N)=O)CS[C@@H]21`: the fluorescence ratio is 1.06 (inactive).
Consider `CCc1cccc2c3c([nH]c12)C(CC)(CC(=O)O)OCC3` (configuration not stated), for which the fluorescence ratio is 1.05 (inactive).
`CC(C)(C)NCC(O)COc1cccc2c1C[C@H](O)[C@H](O)C2` (some centres not stated): the fluorescence ratio was 0.99 (inactive).
For the compound `O=S(=O)(O)CCS`, the fluorescence ratio is 0.73 (active).
With `O=c1[nH]cc(F)c(=O)[nH]1`, the fluorescence ratio was 0.97 (inactive).

A further assay deals with Hepatitis C virus NS3 helicase. The assay can be described thus: blockers of NS3h binding to DNA – biochemical, fluorescence polarization, NIH Clinical Collection, primary screen (AID 743270). The settings on record: NS3 helicase binding to Cy5-dT15 DNA, stronger effect = higher value, concentration not given here.
In the case of `OCCN1CCN(CCCN2c3ccccc3Sc3ccc(C(F)(F)F)cc32)CC1`, the inhibition was -6.33% (inactive).
On to `NS(=O)(=O)c1cc2c(cc1Cl)NC=NS2(=O)=O`, for which the inhibition was -5% (inactive).
In the case of `Cc1ccc(-c2cc(C(F)(F)F)nn2-c2ccc(S(N)(=O)=O)cc2)cc1`, the inhibition is -14.1% (inactive).
In the case of `Cc1ccccc1C(OCCN(C)C)c1ccccc1` (configuration not stated), the inhibition is -10.4% (inactive) and -11.4% (inactive).
Still for that read-out and setting: the result for `CCc1nc(N)nc(N)c1-c1ccc(Cl)cc1` reads -1.36% (inactive); that for `COc1cc2nc(N(C)CCCNC(=O)C3CCCO3)nc(N)c2cc1OC` (configuration not stated), -1.98% (inactive); that for `CN(C)CCOC(c1ccc(Cl)cc1)c1ccccn1` (configuration not stated), -5% (inactive).
Still for that read-out and setting: the result for `N[C@@H](C(=O)N[C@@H]1C(=O)N2C(C(=O)O)=C(Cl)CS[C@H]12)c1ccccc1` reads -4.59% (inactive); that for `Nc1ncn([C@@H]2O[C@H](CO)[C@@H](O)[C@H]2O)c(=O)n1`, 1.36% (inactive).
Turning to `NCc1ccc(S(N)(=O)=O)cc1`, the inhibition was -7.73% (inactive).
Same read-out and setting: the result for `Cc1ncc([N+](=O)[O-])n1CC(C)O` (configuration not stated) reads 5.15% (inactive); that for `Cc1ccc(C)c(OCCCC(C)(C)C(=O)O)c1`, 0.45% (inactive).
The same measure, in the same setting: the result for `CN1CCCC(n2nc(Cc3ccc(Cl)cc3)c3ccccc3c2=O)CC1` (configuration not stated) reads -6.73% (inactive); that for `NS(=O)(=O)c1cc2c(cc1C(F)(F)F)NC(Cc1ccccc1)NS2(=O)=O` (configuration not stated), -0.45% (inactive); that for `COC1=CC(=O)C[C@@H](C)[C@]12Oc1c(Cl)c(OC)cc(OC)c1C2=O`, -4.09% (inactive).
Regarding `Cc1cn([C@H]2C[C@H](N=[N+]=[N-])[C@@H](CO)O2)c(=O)[nH]c1=O`, the inhibition was -3.18% (inactive).
Turning to `CN(CCOc1ccc(CC2SC(=O)NC2=O)cc1)c1ccccn1` (configuration not stated), the inhibition was -1.19% (inactive).
On to `COc1ccc(OC)c(C(O)CNC(=O)CN)c1` (configuration not stated), for which the inhibition is -2.27% (inactive).
Turning to `OC(CCN1CCCC1)(c1ccccc1)C1CCCCC1` (configuration not stated), the inhibition is -3.18% (inactive).
As to `NC(=O)N1c2ccccc2CC(=O)c2ccccc21`, the inhibition is -5.15% (inactive).
Take `CCCNCC(O)COc1ccccc1C(=O)CCc1ccccc1` (configuration not stated): the inhibition is -5% (inactive).
`C/C=C/C(=O)N(CC)c1ccccc1C`: the inhibition was -2.77% (inactive).
On to `CCCCCCNC(=O)n1cc(F)c(=O)[nH]c1=O`, for which the inhibition is 0.4% (inactive).
Take `NC(=O)c1cnccn1`: the inhibition is -4.09% (inactive).
For the compound `CN(C)CCc1c[nH]c2ccc(C[C@H]3COC(=O)N3)cc12`, the inhibition is -2.84% (inactive).
Turning to `COc1ccccc1OCC(O)COC(N)=O` (configuration not stated), the inhibition is -1.36% (inactive).
Consider `COC(=O)Nc1nc2ccc(C(=O)c3ccccc3)cc2[nH]1`, for which the inhibition was -15.9% (inactive).
As to `Cn1cnc([N+](=O)[O-])c1Sc1ncnc2nc[nH]c12`, the inhibition was -3.18% (inactive).
For the compound `c1ccc2[nH]c(-c3cscn3)nc2c1`, the inhibition is 0.45% (inactive).
`Cc1onc(-c2c(Cl)cccc2Cl)c1C(=O)N[C@@H]1C(=O)N2[C@@H]1SC(C)(C)[C@@H]2C(=O)O`: the inhibition is -2.27% (inactive).
`Clc1ccc2c(c1)C(N1CCNCC1)=Nc1ccccc1O2`: the inhibition is -4.09% (inactive).
As for `CO[C@@]1(NC(=O)Cc2cccs2)C(=O)N2C(C(=O)O)=C(COC(N)=O)CS[C@@H]21`, the inhibition is 0.45% (inactive).
For `CCc1cccc2c3c([nH]c12)C(CC)(CC(=O)O)OCC3` (configuration not stated), the inhibition was 4.09% (inactive).
`CC(C)(C)NCC(O)COc1cccc2c1C[C@H](O)[C@H](O)C2` (some centres not stated): the inhibition is -1.36% (inactive).
On the same count and under the same terms, the result for `O=S(=O)(O)CCS` reads -2.27% (inactive).
`O=c1[nH]cc(F)c(=O)[nH]1`: the inhibition was -3.18% (inactive).
